# Laboratory results taken from PubChem BioAssay AID651551 (Sanford-Burnham Center for Chemical Genomics, 2012).
# Experiment: GAPDH versus PEG-3 reporter suppression – cell-based, luminescence, counter-screen for PEG-3 promoter inhibitor project, SAR follow-up (AID 651551)
# Conditions: HeLa PEG-Prom / GAPDH luciferase reporter, 6 or 24 h, run 2, 6 h; at 99 µM (top of the series)
row,Compound,inhibition % (higher = more inhibition) [%]
1,O=C(Nc1nccs1)c1nn(-c2ccccc2)c(=O)c2ccccc12,50.3
2,Cc1cc(NC(=O)c2ccccc2)n(-c2nc3ccccc3n2C)n1,16.7
3,Cc1cc(NC(=O)c2ccccc2)n(-c2nc3ccccc3[nH]2)n1,15.3
4,CCCn1nc(C(=O)Nc2nc(-c3ccccn3)cs2)c2ccccc2c1=O,64.7
5,O=C(Nc1nc(-c2ccccc2)cs1)c1nn(-c2ccccc2)c(=O)c2ccccc12,28.9
6,COc1ccc(-n2nc(C(=O)NCC(=O)Nc3cc(OC)c(OC)c(OC)c3)c3ccccc3c2=O)cc1OC,26.1
7,COc1ccc(-n2nc(C(=O)NCC(=O)Nc3cccc(OC)c3)c3ccccc3c2=O)cc1,28.5
8,Cc1cc(NC(=O)c2ccccc2C(F)(F)F)n(-c2nc3ccccc3[nH]2)n1,91.4
9,CCCn1nc(C(=O)Nc2nc(-c3ccncc3)cs2)c2ccccc2c1=O,56.1
10,COc1ccc(-n2nc(C(=O)NCC(=O)Nc3ccc(OC)c(OC)c3)c3ccccc3c2=O)cc1,55.7
11,Cc1nc(NC(=O)c2ccccc2)sc1-c1csc(Nc2ccccc2Cl)n1,-2.1
12,Cc1cc(NC(=O)c2ccccc2C)n(-c2nc3ccccc3[nH]2)n1,26.1
13,Cc1cc(NC(=O)c2cccc(C)c2C)n(-c2nc3ccccc3[nH]2)n1,19.1
14,CCCn1nc(C(=O)Nc2nc3ccccc3s2)c2ccccc2c1=O,12.5
15,Cc1ccc(Cl)cc1Nc1nc(-c2sc(NC(=O)c3ccco3)nc2C)cs1,71
16,CCn1nc(C(=O)Nc2nc(-c3ccccn3)cs2)c2ccccc2c1=O,72.7
17,COCCCNC(=O)c1ccc(Cn2c(=O)c3ccccc3n(Cc3ccccc3C#N)c2=O)cc1,21.9
